Experimental data published in PubChem BioAssay (EPA / NIEHS).
Where “and” joins values, the source holds several entries; their conditions need not be identical. Equal entries are not always repeated. Records with an inconclusive call do not appear. Where a structure was tested more than once in an assay, its records may differ in their call. Calls of active or inactive are those of the source. How the source made its calls: active means hit-call score of the fitted dose curve at least 0.9, where 1 is the maximum; inconclusive means response in the unintended direction; inactive means score below 0.9.

What was measured:
[1] = TOX21_p53_BLA_p2_viability: Viability Assessment in the Tox21 HCT-116 p53 Agonism Beta-lactamase Assay, Phase 2 (AID 2283591);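 further: compound exposure lasted 16 h at 37 °C; actives lower the ATP signal meaning cytotoxicity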
Outline: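 HCT116 p53-bla cells, 4000/well, dosed after 5 h plating (217-fold dilution of DMSO stocks) and incubated 16 h at 37C. Viability taken as cellular ATP by CellTiter-Glo luminescence after 30 min RT; signal loss marks cytotoxicity.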

[2] = biological target: Cellular tumor antigen p53 (Homo sapiens) (UniProt P04637); test: TOX21_p53_BLA_p2_ratio: Tox21 HCT-116 p53 Agonism Beta-lactamase Assay, Ratio, Phase 2 (AID 2283592)
Outline: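 Ratio endpoint: beta-lactamase cleavage of CCF4-AM, blue (460 nm) over green (530 nm). HCT116 reporter line; 16 h treatment, 37C; substrate 2 h RT.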

[3] = TOX21_p53_BLA_p3_viability: Viability Assessment in the Tox21 HCT-116 p53 Agonism Beta-lactamase Assay, Phase 3 (AID 2283593);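 further: cells exposed to compound for 16 h before reading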
Outline: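 HCT116 cells, 4000/well, dosed 5 h after plating by pin transfer (217-fold dilution from DMSO stock) and incubated 16 h at 37C, 5% CO2. Viability read as ATP luminescence with CellTiter-Glo after 30 min at room temperature.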

[4] = biological target: Cellular tumor antigen p53 (Homo sapiens) (UniProt P04637); test: TOX21_p53_BLA_p3_ratio: Tox21 HCT-116 p53 Agonism Beta-lactamase Assay, Ratio, Phase 3 (AID 2283596)
Outline: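 Cells were seeded at 4000/well, rested 5 h at 37C, then dosed with DMSO compound solutions (217-fold dilution) for 16 h. CCF4-AM substrate was loaded for 2 h at room temperature, and the 460/530 nm emission ratio was fitted for gain of signal versus DMSO.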

[5] = TOX21_p53_BLA_p4_viability: Viability Assessment in the Tox21 HCT-116 p53 Agonism Beta-lactamase Assay, Phase 4 (AID 2283597);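 further: hits lower the luminescence signal meaning cytotoxicity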
Outline: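 Cytotoxicity was inferred from loss of CellTiter-Glo luminescence. HCT116 cells had been dosed with compounds after 5 h plating, incubated 16 h at 37C and 5% CO2, and exposed to the CCF4-AM substrate for 2 h.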

[6] = biological target: Cellular tumor antigen p53 (Homo sapiens) (UniProt P04637); test: TOX21_p53_BLA_p5_ratio: Tox21 HCT-116 p53 Agonism Beta-lactamase Assay, Ratio, Phase 5 (AID 2283599)
Outline: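 HCT-116 p53-bla cells (4000/well) plated 5 h, dosed with compound (217-fold DMSO dilution) for 16 h at 37 C; CCF4-AM substrate 2 h at room temperature. Activity is the 460/530 nm emission ratio (405 nm excitation), fitted in gain-of-signal direction versus DMSO.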

[7] = TOX21_p53_BLA_p5_viability: Viability Assessment in the Tox21 HCT-116 p53 Agonism Beta-lactamase Assay, Phase 5 (AID 2283600)
Outline: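 Luciferase-coupled ATP quantitation of cells treated for 16 h (37C, 5% CO2) with test chemicals delivered in DMSO via a 217-fold dilution; 4000 cells/well; reagent incubated 30 min at room temperature before luminescence reading.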

[8] = biological target: Cellular tumor antigen p53 (Homo sapiens) (UniProt P04637); test: TOX21_p53_BLA_p4_ratio: Tox21 HCT-116 p53 Agonism Beta-lactamase Assay, Ratio, Phase 4 (AID 2283601)
Outline: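 HCT-116 p53 beta-lactamase reporter cells (4000/well) preincubated 5 h, then compound (217-fold dilution of DMSO stock) for 16 h at 37C. CCF4-AM substrate added 2 h at room temperature; 460/530 nm emission ratio fitted upward versus DMSO.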

[9] = Tanguay_ZF_120hpf_MORT_legacy: (Legacy) Oregon State University Tanguay Lab 120 Hour Post-fertilization zebrafish Assay for Mortality (AID 2283633)
Outline: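 Dechorionated Tropical 5D wild-type zebrafish embryos, one per well from 6 hpf, were statically exposed at 28C in the dark until 120 hpf (0.64% DMSO final). Mortality was scored as present/absent by brightfield microscopy, fitted positively versus DMSO.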

[10] = Tanguay_ZF_120hpf_YSE_legacy: (Legacy) Oregon State University Tanguay Lab 120 Hour Post-fertilization zebrafish Assay for Yolk Sac Edema (AID 2283634);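 on AC50: actives raise the incidence of yolk sac edema above the DMSO baseline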
Outline: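 Tropical 5D wild-type embryos, dechorionated with pronase at 4 hpf, were exposed singly from 6 hpf to 120 hpf under static, sealed, dark conditions at 28C with 0.64% DMSO final. Yolk sac edema was scored present/absent by brightfield microscopy.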

[11] = Tanguay_ZF_120hpf_AXIS_legacy: (Legacy) Oregon State University Tanguay Lab 120 Hour Post-fertilization zebrafish Assay for Body Axis Malformation (AID 2283635)
Outline: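 Tropical 5D wild-type zebrafish embryos, dechorionated with pronase at 4 hpf, were placed singly in wells at 6 hpf and exposed statically to test chemical (0.64% DMSO final) at 28C until 120 hpf, then scored by brightfield for body axis defects.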

[12] = Tanguay_ZF_120hpf_EYE_legacy: (Legacy) Oregon State University Tanguay Lab 120 Hour Post-fertilization zebrafish Assay for Eye Malformation (AID 2283636);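 further: binary presence or absence of eye malformation scored by brightfield in 120 hpf larvae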
Outline: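 5D wild-type embryos, pronase-dechorionated at 4 hpf; static exposure 6–120 hpf, 28C, dark; DMSO 0.64% final; 5uM trimethyltin chloride positive control. Binary eye-defect scoring at 120 hpf; dead embryos not scored.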

[13] = Tanguay_ZF_120hpf_SNOU_legacy: (Legacy) Oregon State University Tanguay Lab 120 Hour Post-fertilization zebrafish Assay for Snout Malformation (AID 2283637)
Outline: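 Binary brightfield scoring of snout malformation at 120 hpf. Dechorionated 5D wild-type embryos, one per well, static exposure from 6 hpf at 28C, sealed and dark; final DMSO 0.64% (vol/vol), DMSO as baseline; 5uM trimethyltin chloride positive control.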

[14] = Tanguay_ZF_120hpf_JAW_legacy: (Legacy) Oregon State University Tanguay Lab 120 Hour Post-fertilization zebrafish Assay for Jaw Malformation (AID 2283638)
Outline: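 Tropical 5D wild-type embryos, dechorionated with pronase at 4 hpf, were placed singly per well at 6 hpf and statically exposed at 28C until 120 hpf (0.64% DMSO final). Jaw malformation scored as present/absent by brightfield microscopy at 120 hpf, analyzed relative to DMSO.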

[15] = Tanguay_ZF_120hpf_OTIC_legacy: (Legacy) Oregon State University Tanguay Lab 120 Hour Post-fertilization zebrafish Assay for Otic Vesicle Malformation (AID 2283639)
Outline: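 Brightfield scoring at 120 hpf, binary present/absent; DMSO negative control, 5uM trimethyltin chloride positive control. Static exposure at 28C, final DMSO 0.64% (vol/vol). Dead embryos not scored for malformation.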

[16] = Tanguay_ZF_120hpf_BRAI_legacy: (Legacy) Oregon State University Tanguay Lab 120 Hour Post-fertilization zebrafish Assay for Brain Malformation (AID 2283641)
Outline: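 Tropical 5D wild-type zebrafish embryos were exposed statically in sealed, foil-covered plates at 28C until 120 hpf, with 0.64% (vol/vol) final DMSO. Brain malformation was scored present/absent by brightfield microscopy, relative to DMSO baseline.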

[17] = Tanguay_ZF_120hpf_SOMI_legacy: (Legacy) Oregon State University Tanguay Lab 120 Hour Post-fertilization zebrafish Assay for Somite Malformation (AID 2283647)
Outline: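 Tropical 5D wild-type zebrafish embryos, dechorionated with pronase at 4 hpf, were placed singly at 6 hpf and statically exposed until 120 hpf at 28C in 0.64% DMSO. Somite malformation was scored present/absent by brightfield microscopy versus DMSO.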

[18] = Tanguay_ZF_120hpf_PE_legacy: (Legacy) Oregon State University Tanguay Lab 120 Hour Post-fertilization zebrafish Assay for Pericardial Edema (AID 2283640);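 on AC50: potency for increased incidence of pericardial edema versus DMSO baseline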
Outline: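 Tropical 5D wild-type zebrafish embryos were exposed statically to 120 hpf at 28C, sealed and foil-covered, in 0.64% DMSO final. Pericardial edema was scored present/absent by brightfield microscopy; dead embryos were not scored.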

Measured: AC50

Cellular tumor antigen p53 (Homo sapiens), sequence (P04637 whole entry, looked up): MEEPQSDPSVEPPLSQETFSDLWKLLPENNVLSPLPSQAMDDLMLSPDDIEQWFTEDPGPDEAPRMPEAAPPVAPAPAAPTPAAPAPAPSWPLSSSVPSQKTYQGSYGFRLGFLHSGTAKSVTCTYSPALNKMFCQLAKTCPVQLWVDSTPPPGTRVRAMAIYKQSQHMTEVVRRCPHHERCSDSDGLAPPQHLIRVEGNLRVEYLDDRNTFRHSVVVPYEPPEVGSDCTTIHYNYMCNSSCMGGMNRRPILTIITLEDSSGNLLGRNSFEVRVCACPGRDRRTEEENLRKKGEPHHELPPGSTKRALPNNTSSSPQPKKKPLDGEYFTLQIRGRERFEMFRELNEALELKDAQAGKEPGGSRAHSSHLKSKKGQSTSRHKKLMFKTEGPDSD

COc1ccc2sc(C(=O)Nc3nnn[nH]3)c(OC(C)C)c2c1
active: [1] 13.2 µM | [3] 17.8 µM | [5] 14.3 µM
not listed: [18]
inactive: all other assays above

CC(C)CCCCCCCOC(=O)CCCCC(=O)OCCCCCCCC(C)C
not listed: [2] | [4] | [5] | [6] | [7] | [9] | [13]
inactive: all other assays above

Cn1c(=O)cc(Oc2ccc(F)cc2F)c2cnc(NCC(C)(C)O)nc21
inactive: [1] | [3] | [5] | [11] | [12] | [13] | [14] | [15] | [16]
active: [10] 15.7 µM | [18] 10.3 µM

CC(=O)OCCC(C)C
not listed: [7] | [9] | [13] | [17]
inactive: all other assays above

CC(=O)OC[C@H]1O[C@@](COC(C)=O)(O[C@H]2O[C@H](COC(C)=O)[C@@H](OC(C)=O)[C@H](OC(C)=O)[C@H]2OC(C)=O)[C@@H](OC(C)=O)[C@@H]1OC(C)=O
not listed: [7] | [8] | [9] | [13] | [17]
inactive: all other assays above

Nc1nc2ncc(CNc3ccc(C(=O)N[C@@H](CCC(=O)O)C(=O)O)cc3)nc2c(=O)[nH]1
not listed: [2] | [7] | [9] | [16] | [17]
inactive: all other assays above

Cn1c(=O)c2c(ncn2C)n(C)c1=O
not listed: [7] | [9] | [13]
inactive: all other assays above

O=c1n(CC2CO2)c(=O)n(CC2CO2)c(=O)n1CC1CO1 (configuration not stated)
inactive: [1] | [3] | [5] | [7] | [9] | [10] | [11] | [12] | [13] | [14] | [15] | [18] | [16] | [17]
active: [3] 74.3 µM | [5] 51.2 µM | [6] 32.2 µM and 10.7 µM and 22.6 µM | [8] 33.7 µM and 32.1 µM and 23.5 µM
